This is part of a sample that, as a whole, favours compounds with a hit. Of some 83,000 tested, about 20% had one in any assay.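 Method: cells in 96-well plates; compound added at one concentration; 48 h incubation; percent growth measured; values under 10 scored active.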 Calls of active or inactive are those of the source.

For this test, the system named is OVCAR-8 ovarian. Briefly: NCI-60 one-dose screen, 48 h (100 = growth as untreated, 0 = no growth, -100 = all killed). Particulars: 10 µM unless noted. The protocol: Growth inhibition of the OVCAR-8 human tumor cell line is measured as a screen for anti-cancer activity. Cells are grown in 96 well plates and exposed to the test compound for 48 hours. Compounds are tested at a single concentration, which is 10^-5 M for most compounds. The reported endpoint is percent growth (GI% or GIPRCNT), where numbers from 0 - 100% represent growth inhibition, and numbers from -100% - 0 represent cell death. For example, a value of 40 represents 60% growth inhibition. A value of 0 means no net growth occurred over the course of the experiment. A value of -40 indicates 40% of cells at the beginning of the experiment died by the end of the experiment. A value of -100 means all cells are dead at the end of the experiment.
NCI-60 Human Tumor Cell Lines Screen was performed using the standard one-dose NCI protocol, which is described in more detail at https://dtp.cancer.gov/discovery_development/nci-60/default.htm.
Compounds with GIPRCNT values below 10 were considered active. Activity score was based on GIPRCNT using the following formula: […]
Score is 0 for GIPRCNT values of 100 or above, 50 for GIPRCNT values of 0, and 100 for GIPRCNT values of -100.
In the case of `NC(=O)c1ncn2c(=O)n(CCF)nnc12`, the growth was 38.3% (inactive). Consider `CN(C)S(=O)(=O)c1ccc(-c2nc(C(Cl)Cl)nc3cc(-c4ccc(F)cc4)nn23)cc1`, for which the growth was 2.7% (active). The result for `COc1ccc(NC2=C(Br)C(=O)C(C)=C(C)C2=O)cc1OC` reads 96% (inactive); that for `COc1cc(OC)cc(-c2cc(-c3c[nH]c4ccccc34)nc(-c3c[nH]c4ccccc34)c2C#N)c1`, 102% (inactive). The result for `CNCCN(C)c1ccc(Nc2cc(NC3CC3)n3ncc(C#N)c3n2)cc1NC(C)=O` reads 21.7% (inactive). The result for `COc1ccc(C(=NNS(=O)(=O)c2ccc(C)cc2)c2ccccc2)cc1OC` reads 97.5% (inactive); that for `CCc1cc2c(cc1Cl)nc1c(=O)[nH]c(=O)nc-1n2CCOCC(C)C`, 59.2% (inactive); that for `O=C(CCCCCCNC(=O)C(O)(O)C(F)(F)F)Nc1ccc(Cl)cc1`, 11.9% (inactive). As for `Cc1ccc2c(n1)C(=O)C(Cl)=C(Nc1cccc(C(F)(F)F)c1)C2=O`, the growth is 76% (inactive). In the case of `O=S(=O)(NCCCNc1nccc(-c2[nH]c(-c3ccccc3)nc2-c2ccc(F)c(O)c2)n1)c1cccc2ccccc12`, the growth was 54.3% (inactive). As for `Cc1nc(N)sc1-c1csc(Nc2ccc(C(F)(F)F)cc2)n1`, the growth is 49.4% (inactive).

With `C=C1CCc2nc(SCC(=O)O)ccc2N1`, the growth was 105% (inactive). The same measure for `CCC(=C(c1ccc(OCCN2CCCCCC2)cc1)c1ccc(OCCN2CCCCCC2)cc1)c1ccc(Cl)cc1`: 2.46% (active). The result for `O=S(=O)(Oc1ccc(-c2cn3ccsc3n2)cc1)c1cccc(C(F)(F)F)c1` reads 101% (inactive). The same measure for `Brc1cccc(-c2cc(-c3cnc4c(c3)OCCO4)n[nH]2)c1`: 46.4% (inactive); for `Cc1[nH]c(C(=O)Nc2ccc(S(=O)(=O)N3CCCCC3)cc2OCCOCCOCCOCCOCCOCCOCCOCCOCCOc2cc(S(=O)(=O)N3CCCCC3)ccc2NC(=O)c2[nH]c(C)c3c2CCCCC3=O)c2c1C(=O)CCCC2`: 13.6% (inactive). `CC(=O)C1=C(C)NC(NNc2ccccc2)=NC1c1ccc([N+](=O)[O-])cc1` (stereo not given): the growth was 91.1% (inactive). As to `CCCNNC(=O)c1ccc(-c2ccc(NC(=O)CCCCCCC(=O)N[C@H](C(=O)N3C[C@H](O)C[C@H]3C(=O)N[C@@H](C)c3ccc(-c4scnc4C)cc3)C(C)(C)C)cc2)cc1`, the growth was 32.7% (inactive).

Consider `C#Cc1cc(OC)c(C(=O)Nc2ccc(F)cc2C(=O)Nc2cccc(S(=O)(=O)C(F)(F)F)c2)cn1`, for which the growth is 5.67% (active). Regarding `O=S(=O)(NCCCNc1nccc(-c2[nH]c(-c3ccccc3)nc2-c2ccc(F)c(O)c2)n1)c1cccc(F)c1`, the growth is 82% (inactive).

In the case of `O=C(CSc1nc2ccccc2c(=O)n1-c1ccccc1)N/N=C/c1ccc(Oc2ccc(Br)cc2)cc1`, the growth is 63.3% (inactive). With `CCN(CC)CCOc1ccc(C(=C(C)Cc2ccc(OC)cc2)c2ccc(OCCN(CC)CC)cc2)cc1`, the growth was 74.5% (inactive).

Regarding `CC[C@H](CC[C@@H](C)[C@H]1CC[C@H]2[C@@H]3CC(=O)C4=CC(=O)/C(=C/c5ccc([N+](=O)[O-])cc5)C[C@]4(C)[C@H]3CC[C@]12C)C(C)C`, the growth was 100% (inactive).

In the case of `CCN(CC)c1ccc(/C=N/NC(=O)c2ccc(NS(C)(=O)=O)cc2)cc1`, the growth is 9.7% (active).

As for `CCc1nnc(NC(=O)c2cc(-c3ccc(Cl)cc3Cl)oc2C)s1`, the growth was 90.3% (inactive).

Take `N#CC1=C2NCCCNc3oc(nc3C#N)Cc3ccccc3CC(=N1)O2`: the growth is 97.4% (inactive). Regarding `Cc1ccc2c(n1)C(=O)C(Cl)=C(Nc1ccc(C(F)(F)F)cc1)C2=O`, the growth is 39.3% (inactive). Consider `Fc1ccc2nc(-c3cnn4cccnc34)sc2c1`, for which the growth was 83.5% (inactive). The result for `Clc1ccc(CSc2nnc(-c3ccc(Cl)cc3)n2-c2ccccc2)cc1` reads 46.3% (inactive); that for `C#CCN(C)CCCOc1ccc(NC(=O)CCCCCCC(=O)NO)cc1Cl`, 17.7% (inactive); that for `Cc1ccccc1NC(=O)Nc1nc2ccc([N+](=O)[O-])cc2s1`, 9.56% (active). The result for `CCOC(=O)c1cnc2c(-c3ccc(Cl)c(Cl)c3)cnn2c1` reads 93.6% (inactive); that for `O=C(CCCCCCNC(=O)C(O)(O)C(F)(F)F)Nc1ccc(Br)cc1`, 7.83% (active); that for `O=C(CCCCCCNC(=O)C(O)(O)C(F)(F)F)Nc1ccc(-c2ccccc2)cc1`, 6.81% (active). The result for `CCS(=O)(=O)Nc1ccc(C(=O)CC2(O)C(=O)Nc3ccccc32)cc1` (stereo not given) reads 101% (inactive). Consider `CCOC(=O)c1c(NC(=O)c2cccc(C(F)(F)F)c2)sc2c3c(ccc12)OCN(C)C3`, for which the growth was -41.6% (active). The same measure for `C[C@H](Nc1ncnc2ccc(-c3cnc(Cl)c(NS(C)(=O)=O)c3)cc12)c1ccccc1`: -26.3% (active); for `NC(=S)n1c(=O)n(-c2cccc(C(F)(F)F)c2)c(=O)c2cc(-c3ccc(F)cc3F)ccc21`: 10.9% (inactive). The result for `COc1cc(C(=O)c2cc(C(C)=O)c3c(C)cccn23)cc(OC)c1OC` reads 106% (inactive); that for `Brc1cc(-c2cc(-c3ccc4c(c3)OCCO4)[nH]n2)cs1`, 51.8% (inactive).

(Values after PubChem BioAssay (NCI).)
